# Test results reported in the supplement of paper PMC7411054.
# Where a name gives a salt, the structure may show the parent alone.
# Tests used:
# Conditions in all cases: treatment time: 24 h
# [1] = system: A549-ACTB-RAB5A; assay: phenotypically active (imaging signature differs from DMSO and reproducible) at any of 0.3-9 uM (binary (1 = active, 0 = inactive)); higher = active
# Summary of the method: (§1)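 After 24 h at 0.3, 1, 3 or 9 µM, with four wells per treatment, fifteen gene-edited A549, HepG2 and WPMY1 reporter lines carrying BFP, GFP and RFP/FusionRed were imaged live. Each well's live-cell features were expressed relative to solvent control wells. Deviation required ≥3 of 4 wells past the 95th percentile of control Euclidean distances, and reproducibility a median replicate Pearson correlation over the 95th percentile of non-replicates. Phenotypic activity rested on both.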
# [2] = system: A549-CANX-COX4; assay: as above
# Summary of the method: as §1
# [3] = system: A549-GM130-SQSTM1; assay: as above
# Summary of the method: as §1
# [4] = system: A549-TP53BP1-CLTA; assay: as above
# Summary of the method: as §1
# [5] = system: A549-TUBA1B-RELA; assay: as above
# Summary of the method: as §1
# [6] = system: HepG2-ACTB-RAB5A; assay: as above
# Summary of the method: as §1
# [7] = system: HepG2-CANX-COX4; assay: as above
# Summary of the method: as §1
# [8] = system: HepG2-GM130-SQSTM1; assay: as above
# Summary of the method: as §1
# [9] = system: HepG2-TP53BP1-CLTA; assay: as above
# Summary of the method: as §1
# [10] = system: HepG2-TUBA1B-RELA; assay: as above
# Summary of the method: as §1
# [11] = system: WPMY1-ACTB-RAB5A; assay: as above
# Summary of the method: as §1
# [12] = system: WPMY1-CANX-COX4; assay: as above
# Summary of the method: as §1
# [13] = system: WPMY1-GM130-SQSTM1; assay: as above
# Summary of the method: as §1
# [14] = system: WPMY1-TP53BP1-CLTA; assay: as above
# Summary of the method: as §1
# [15] = system: WPMY1-TUBA1B-RELA; assay: as above
# Summary of the method: as §1
# [16] = system: A549-ACTB-RAB5A; assay: lowest phenotypically active concentration; higher = less potent
# Summary of the method: as §1
# [17] = system: A549-CANX-COX4; assay: as above
# Summary of the method: as §1
# [18] = system: A549-GM130-SQSTM1; assay: as above
# Summary of the method: as §1
# [19] = system: A549-TP53BP1-CLTA; assay: as above
# Summary of the method: as §1
# [20] = system: A549-TUBA1B-RELA; assay: as above
# Summary of the method: as §1
SMILES,phenotypically active [1],phenotypically active [2],phenotypically active [3],phenotypically active [4],phenotypically active [5],phenotypically active [6],phenotypically active [7],phenotypically active [8],phenotypically active [9],phenotypically active [10],phenotypically active [11],phenotypically active [12],phenotypically active [13],phenotypically active [14],phenotypically active [15],lowest phenotypically active concentration [16] [µM],lowest phenotypically active concentration [17] [µM],lowest phenotypically active concentration [18] [µM],lowest phenotypically active concentration [19] [µM],lowest phenotypically active concentration [20] [µM]
CO[C@@]12[C@H](COC(N)=O)C3=C(C(=O)C(C)=C(N)C3=O)N1C[C@@H]1N[C@@H]12 [mitomycin],0 (inactive),0 (inactive),0 (inactive),0 (inactive),0 (inactive),0 (inactive),0 (inactive),0 (inactive),0 (inactive),0 (inactive),0 (inactive),0 (inactive),0 (inactive),0 (inactive),0 (inactive),–,–,–,–,–
O=C1CCc2c(ccc3ccccc23)O1 [Splitomicin],0 (inactive),0 (inactive),0 (inactive),0 (inactive),0 (inactive),0 (inactive),0 (inactive),0 (inactive),0 (inactive),0 (inactive),0 (inactive),0 (inactive),0 (inactive),0 (inactive),0 (inactive),–,–,–,–,–
N[C@@H](CSC(c1ccccc1)(c1ccccc1)c1ccccc1)C(=O)O [S-Trityl-L-cysteine],0 (inactive),0 (inactive),0 (inactive),0 (inactive),0 (inactive),0 (inactive),0 (inactive),0 (inactive),0 (inactive),0 (inactive),0 (inactive),0 (inactive),0 (inactive),0 (inactive),0 (inactive),–,–,–,–,–
CC[N+](CC)(CC)CCC(O)(c1ccccc1)C1CCCCC1 (stereo not drawn) [tridihexethyl],0 (inactive),0 (inactive),0 (inactive),0 (inactive),0 (inactive),0 (inactive),0 (inactive),0 (inactive),0 (inactive),0 (inactive),0 (inactive),0 (inactive),0 (inactive),0 (inactive),0 (inactive),–,–,–,–,–
CN(CCOc1ccc(C[C@H](Nc2ccccc2C(=O)c2ccccc2)C(=O)O)cc1)c1ccccn1 [GW 1929 hydrochloride],0 (inactive),0 (inactive),0 (inactive),0 (inactive),0 (inactive),0 (inactive),0 (inactive),0 (inactive),0 (inactive),0 (inactive),0 (inactive),0 (inactive),0 (inactive),0 (inactive),0 (inactive),–,–,–,–,–
O=C1c2ccccc2C(Cc2ccncc2)(Cc2ccncc2)c2ccccc21,0 (inactive),0 (inactive),0 (inactive),0 (inactive),0 (inactive),0 (inactive),0 (inactive),0 (inactive),0 (inactive),0 (inactive),0 (inactive),0 (inactive),0 (inactive),0 (inactive),0 (inactive),–,–,–,–,–
COC(=O)c1sccc1S(=O)(=O)Nc1ccc(Nc2ccccc2)cc1OC,0 (inactive),0 (inactive),0 (inactive),0 (inactive),0 (inactive),0 (inactive),0 (inactive),0 (inactive),0 (inactive),0 (inactive),0 (inactive),0 (inactive),0 (inactive),0 (inactive),0 (inactive),–,–,–,–,–
"O=C(/C=C/c1ccc(OCc2ccccc2)cc1)c1c(O)cc(OCc2ccccc2)cc1OCc1ccccc1 [4,2,4'-Tribenzyloxy-6'-hydroxychalcone]",0 (inactive),0 (inactive),0 (inactive),0 (inactive),0 (inactive),0 (inactive),0 (inactive),0 (inactive),0 (inactive),0 (inactive),0 (inactive),0 (inactive),0 (inactive),0 (inactive),0 (inactive),–,–,–,–,–
C[C@@H]1C[C@H]2[C@@H]3C[C@H](F)C4=CC(=O)C=C[C@]4(C)[C@@]3(F)[C@@H](O)C[C@]2(C)[C@@]1(O)C(=O)COC(=O)C(C)(C)C [flumethasone pivalate],1 (active),1 (active),1 (active),1 (active),1 (active),0 (inactive),0 (inactive),0 (inactive),0 (inactive),0 (inactive),0 (inactive),0 (inactive),0 (inactive),0 (inactive),0 (inactive),≤ 0.3,≤ 0.3,≤ 0.3,≤ 0.3,≤ 0.3
COc1c(O[C@@H]2O[C@H](CO)[C@@H](O)[C@H](O)[C@H]2O)cc2c(c1OC)-c1ccc(SC)c(=O)cc1[C@@H](NC(C)=O)CC2 [Thiocolchicoside],0 (inactive),0 (inactive),0 (inactive),0 (inactive),0 (inactive),0 (inactive),0 (inactive),0 (inactive),0 (inactive),0 (inactive),0 (inactive),0 (inactive),0 (inactive),0 (inactive),0 (inactive),–,–,–,–,–
CC(=O)[C@@]1(O)CC[C@H]2[C@@H]3C[C@H](C)C4=CC(=O)C=C[C@]4(C)[C@@]3(F)[C@@H](O)C[C@@]21C [fluorometholone],1 (active),1 (active),1 (active),1 (active),1 (active),0 (inactive),0 (inactive),0 (inactive),0 (inactive),0 (inactive),0 (inactive),0 (inactive),0 (inactive),0 (inactive),0 (inactive),≤ 0.3,≤ 0.3,≤ 0.3,≤ 0.3,≤ 0.3
COc1ccc([C@@H]2CNC(=O)C2)cc1OC1CCCC1 [(R)-(-)-Rolipram],0 (inactive),0 (inactive),0 (inactive),0 (inactive),0 (inactive),0 (inactive),0 (inactive),0 (inactive),0 (inactive),0 (inactive),0 (inactive),0 (inactive),0 (inactive),0 (inactive),0 (inactive),–,–,–,–,–
C#Cc1cccc(Nc2ncnc3cc(OCCOC)c(OCCOC)cc23)c1 [erlotinib],1 (active),1 (active),1 (active),1 (active),1 (active),1 (active),1 (active),1 (active),1 (active),1 (active),0 (inactive),0 (inactive),0 (inactive),0 (inactive),0 (inactive),≤ 0.3,3,3,1,1
Nc1nc(OCC2CCCCC2)c2nc[nH]c2n1,1 (active),0 (inactive),0 (inactive),0 (inactive),0 (inactive),0 (inactive),0 (inactive),0 (inactive),0 (inactive),0 (inactive),0 (inactive),0 (inactive),0 (inactive),0 (inactive),0 (inactive),9,–,–,–,–
OC[C@H]1NC[C@@H](O)[C@@H](O)[C@@H]1O [1-Deoxymannojirimycin hydrochloride],0 (inactive),0 (inactive),0 (inactive),0 (inactive),0 (inactive),0 (inactive),0 (inactive),0 (inactive),0 (inactive),0 (inactive),0 (inactive),0 (inactive),0 (inactive),0 (inactive),0 (inactive),–,–,–,–,–
CCN1C(C)(C)CC(Oc2ccc(C(=O)Nc3ccc(NC(=O)Nc4cc(C(C)(C)C)on4)cc3)nc2)CC1(C)C,0 (inactive),0 (inactive),0 (inactive),0 (inactive),0 (inactive),0 (inactive),0 (inactive),0 (inactive),0 (inactive),0 (inactive),0 (inactive),0 (inactive),0 (inactive),0 (inactive),0 (inactive),–,–,–,–,–
NC(=O)c1ccc(N(C(N)=O)c2c(F)cccc2F)nc1-c1ccc(F)cc1F,1 (active),0 (inactive),0 (inactive),0 (inactive),0 (inactive),0 (inactive),0 (inactive),0 (inactive),0 (inactive),0 (inactive),0 (inactive),0 (inactive),0 (inactive),0 (inactive),0 (inactive),9,–,–,–,–
CC(=O)NCC(=O)N1[C@@H]2CC[C@H]1c1ccc(Nc3ncc(C(F)(F)F)c(NC4CCC4)n3)cc12,1 (active),1 (active),1 (active),1 (active),1 (active),1 (active),1 (active),1 (active),1 (active),1 (active),1 (active),1 (active),1 (active),1 (active),1 (active),≤ 0.3,≤ 0.3,≤ 0.3,≤ 0.3,≤ 0.3
CC1(C)O[C@@H]2C[C@H]3[C@@H]4C[C@H](F)C5=CC(=O)CC[C@]5(C)[C@H]4[C@@H](O)C[C@]3(C)[C@]2(C(=O)CO)O1 [flurandrenolide],1 (active),1 (active),1 (active),1 (active),1 (active),0 (inactive),0 (inactive),0 (inactive),0 (inactive),0 (inactive),0 (inactive),0 (inactive),0 (inactive),0 (inactive),0 (inactive),≤ 0.3,≤ 0.3,≤ 0.3,≤ 0.3,≤ 0.3
COc1ccc(CCN(C)CCCN2CCc3cc(OC)c(OC)cc3CC2=O)cc1OC [zatebradine],0 (inactive),0 (inactive),0 (inactive),0 (inactive),0 (inactive),0 (inactive),0 (inactive),0 (inactive),0 (inactive),0 (inactive),0 (inactive),0 (inactive),0 (inactive),0 (inactive),0 (inactive),–,–,–,–,–
COc1nc(N)nc2c1ncn2[C@@H]1O[C@H](CO)[C@@H](O)[C@@H]1O [Nelarabine],1 (active),0 (inactive),0 (inactive),0 (inactive),0 (inactive),0 (inactive),0 (inactive),0 (inactive),0 (inactive),0 (inactive),0 (inactive),0 (inactive),0 (inactive),0 (inactive),0 (inactive),9,–,–,–,–
Cc1n[nH]c2ccc(-c3cncc(OC[C@@H](N)Cc4ccccc4)c3)cc12,1 (active),1 (active),1 (active),1 (active),1 (active),1 (active),1 (active),1 (active),1 (active),1 (active),1 (active),1 (active),1 (active),1 (active),1 (active),≤ 0.3,≤ 0.3,≤ 0.3,≤ 0.3,≤ 0.3
